Most compounds without a hit are left out; they make up all but 3.1% or so of the library.
PI4K2A block = qHTS for small molecular inhibitors of PI4K2A; purified PI4K2A, ADP-Glo luminescence, 1 h; stronger effect = lower value; activity change, negative = inhibition, % at 76.9 µM; 420,000 tested, 0.13% active; AID 1346378, 2018; in the data active = activity change below about -50%; inconclusive = mostly about -30% to -49%
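In this quantitative HTS, ADP production by PI4K2A was quantified luminescently after 1 h at ambient temperature; 100 microM adenosine served as plate-quality control.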
VDR inh = Inhibitors of the vitamin D receptor (VDR): qHTS | AID 504847, 2011 | VDR-SRC2-3 peptide fluorescence polarization, 2 h | Potency, µM, usual class: inhibitors | Vitamin D3 receptor (Homo sapiens), P11473 | 400,000 tested, 0.93% active
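Signal is fluorescence polarization, reporting how far test compounds block the interaction of VDR with the SRC2-3 coregulator peptide after a 2 h room-temperature incubation.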
KAT2A inh = qHTS Assay for Inhibitors of GCN5L2; Histone acetyltransferase KAT2A (Homo sapiens), Q92830; GCN5L2 HAT assay, ThioGlo1 CoA-SH fluorescence; Potency, µM (top dose mostly 58.9 µM), actives largely listed as inhibitors; 390,000 tested, 0.21% active; AID 504327, 2011
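Fluorescence readout, Ex340nm/Em540nm: ThioGlo1 (50uM final) reacts with free CoA thiol released as 20nM GCN5L2 acetylates H3(1-25) peptide (75uM) using acetyl-CoA (70uM). Compound and enzyme sat 15 min beforehand; 20 min room-temperature reaction.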
PLK1 PBD inh = qHTS for Inhibitors of PLK1-PDB (polo-like kinase 1 - polo-box domain): Primary Screen; Plk1 PBD binding of FITC phosphopeptide, fluorescence polarization; Potency, µM, actives largely listed as inhibitors; 360,000 tested, 2.8% active; AID 720504, 2013; also: series mostly up to about 57 µM; nearly all actives have a fitted effect of over 65% in size
GLS inhibitor = qHTS for Inhibitors of Glutaminase (GLS) | GLS enzymatic activity, qHTS titration | Potency, µM (doses to about 45.5 µM), usual class: inhibitors | 410,000 tested, 0.21% active
Target sequence (O94925 whole entry, looked up): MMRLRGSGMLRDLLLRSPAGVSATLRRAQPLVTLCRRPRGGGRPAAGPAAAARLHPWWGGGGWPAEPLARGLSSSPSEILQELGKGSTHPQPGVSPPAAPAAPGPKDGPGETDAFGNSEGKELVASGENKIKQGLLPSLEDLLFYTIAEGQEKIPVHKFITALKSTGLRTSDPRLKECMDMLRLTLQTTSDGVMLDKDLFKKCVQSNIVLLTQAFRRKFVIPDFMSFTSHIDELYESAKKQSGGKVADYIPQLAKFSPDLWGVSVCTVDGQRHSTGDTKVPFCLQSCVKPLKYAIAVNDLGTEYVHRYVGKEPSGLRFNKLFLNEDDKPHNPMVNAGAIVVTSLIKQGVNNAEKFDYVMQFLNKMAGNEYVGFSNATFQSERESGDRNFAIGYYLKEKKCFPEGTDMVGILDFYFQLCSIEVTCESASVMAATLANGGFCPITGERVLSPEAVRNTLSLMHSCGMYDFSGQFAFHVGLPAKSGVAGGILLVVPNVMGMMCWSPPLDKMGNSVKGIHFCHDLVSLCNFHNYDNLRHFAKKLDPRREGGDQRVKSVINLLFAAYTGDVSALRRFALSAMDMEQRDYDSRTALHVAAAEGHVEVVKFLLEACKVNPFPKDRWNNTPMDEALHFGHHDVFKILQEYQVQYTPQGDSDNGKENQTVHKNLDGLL
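Human kidney-isoform GLS in 45 mM KH2PO4 pH 8.2, 0.02% Tween-20, with compound, started with 1mM L-Glutamine (added stock). Glutamate oxidase/HRP/Amplex red coupled fluorescence read at start and after 30 min at RT.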
Numbers stand for hits; n = inactive; u = inconclusive; x = no result shown. Unless noted, calls follow the shape of the dose curve; as a rule, active = well fitted curve in the direction sought with a large enough effect; inconclusive = small, poorly fitted or top-dose-only effect, or another doubt; inactive = no such curve, though single readings can be large; an effect the other way counts as inactive or inconclusive.

SMILES	PI4K2A block	VDR inh	KAT2A inh	PLK1 PBD inh	GLS inhibitor
Cc1ccc(S(=O)(=O)Nc2ccc3cc([N+](=O)[O-])ccc3c2[N+](=O)[O-])cc1	n	n	x	24µM	u
c1ccc(N=Nc2ccc(C3=NCCO3)cc2)cc1	-51.4	x	x	n	n
COc1ccc(OC)c(-c2csc(N(CC3CCCO3)C(=O)C3CCCCC3)n2)c1 (centres undefined)	n	u	n	16.8µM	n
COCCNC(=O)c1onc(CSc2ccccn2)c1C(=O)NCCOC	n	n	x	n	n
CCOC(=O)c1nc(Nc2ccc(C(=O)OC(C)C)cc2)c2ccccc2n1	n	n	n	x	n
CCN1C(=O)CC(Sc2ccccc2C(=O)O)C1=O (centres undefined)	n	n	n	n	n
O=C(Nc1nc(=O)c2ccccc2s1)c1ccc(F)cc1	n	70.8µM	n	n	n
CCCc1cc(=O)[nH]c(SCC(=O)N2CCN(c3ccccc3)CC2)n1	n	n	n	n	n
O=C(CCc1nnc2ccc(NCc3ccccc3)nn12)NC1CCCCC1	n	n	n	24µM	n
COCC(=O)N1CCC2(CC1)CCN(c1ccc(-c3ccccc3)cc1)CC2	x	n	n	x	x
O=C(Nc1ccc(F)c(Cl)c1)c1cccnc1	n	u	n	21µM	n
COc1ccccc1C(=O)N/C(=C/c1cccc([N+](=O)[O-])c1)C(=O)Nc1cccc(C(=O)O)c1	n	u	n	30µM	n
COc1cccc(NC(=O)CCC2CCN(C(=O)c3scnc3C)CC2)c1	n	n	n	n	n
CNc1cc(-c2ccccc2C)ncn1	x	50µM	u	x	x
CCOc1ccc(CCNC(=O)c2ccc3[nH]ccc3c2)cc1OCC	n	x	x	x	x
COc1ccccc1C(=O)NCc1nc2cccnc2n1Cc1ccc(F)cc1	n	n	n	x	n
COCC#Cc1ccc(CC[C@H]2O[C@H]3CC[C@@H](CO)O[C@H]3C[C@H]2n2cc(C3CC3)nn2)cc1	n	x	x	x	x
S=C(c1ccc(-c2cccc(Cl)c2)o1)N1CCCCC1	n	n	n	u	u
COc1cc(/C=C2\C(=N)N3N=C(S(C)(=O)=O)SC3=NC2=O)ccc1OC(=O)c1ccco1	n	79µM	n	u	n
CC(C)(C)c1ccc(/C=N/NC(=S)NCc2ccccc2)cc1	n	n	n	n	n
C[N+]1(C)CCC(OC(=O)CC(O)(c2ccccc2)C2CCCC2)C1 (centres undefined)	x	x	x	x	n
CCOC(=O)c1c(C)[nH]c(C)c1C(=O)COc1ncnc2ccccc12	n	u	n	12µM	n
Cc1ccc(C(=O)CC(C(=O)O)c2cn(CCC#N)c3ccccc23)cc1 (centres undefined)	n	n	n	27µM	n
CCOC(=O)c1cc(-c2ccccc2)nn1CC1CC(c2cccnc2)=NO1 (centres undefined)	n	n	x	n	n
CCOC(=O)Cc1ccc(NC(=O)N(Cc2ccc(OC)cc2)C2CCN(C(C)=O)CC2)cc1	n	n	n	x	n
SMILES	PI4K2A block	VDR inh	KAT2A inh	PLK1 PBD inh	GLS inhibitor
N#Cc1nc(-c2ccc(F)cc2)oc1N1CCCC1	n	n	n	15µM	n
Cc1sc2ccccc2[n+]1CC(=O)c1ccccc1	n	28.2µM	n	21.2µM	n
C[C@H]1[C@@H](OC(=O)Nc2ccc(C(F)(F)F)cc2)CC[C@@]23CCCN2C(=O)CCC[C@@H]13	n	x	x	x	x
CC(=O)N1c2ccc(S(=O)(=O)NCC3CCC(C(=O)Nc4ncccc4C)CC3)cc2CC1C (centres undefined)	n	u	n	21.2µM	n
COC(CNC(=O)[C@H](Cc1ccccc1)NCC(=O)NC1CCCCC1)OC	n	x	x	x	x
O=c1[nH]c(=S)[nH]c(-c2ccccc2)c1Cc1c(O)ccc2ccccc12	n	22.4µM	u	x	x
NS(=O)(=O)c1ccc(CNC(=O)/C=C/c2ccco2)cc1	n	n	n	u	u
COc1cc(OC)c(N(C)C(=O)Cn2ncc3c(=O)oc4ccccc4c32)cc1Cl	n	n	n	x	n
S=c1[nH]nc(Nc2ccc(Cl)cc2)s1	n	u	n	13µM	n
COc1ccc(C(=O)NC(C)CCc2ccccc2)cc1[N+](=O)[O-] (centres undefined)	n	n	n	n	n
C=CCOc1ccc(CNc2ccc3[nH]c(=O)[nH]c3c2)cc1	n	n	n	n	11.2µM

Screens: PubChem, National Center for Advancing Translational Sciences (NCATS)
